Measurements: the supplement of paper PMC10338343
± gives the standard deviation.

System: MILI (PIWIL2) piRISC loaded with piRNA #1 (26 nt)
Assay: pre-steady-state target cleavage rate (min^-1); guide: piRNA #1 5'p-UGAGGUAGUAGGUUGUAUAGUAUCCA; MIWI and MILI are mouse PIWI proteins and EfPiwi is from a freshwater sponge; tags in brackets are library labels; higher = faster piRNA-guided slicing of the target
Settings: auxiliary factor: 500 nM mouse GTSF1
Summary of the method: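 In this Cleave-'n-Seq assay, uncleaved targets were sequenced and normalised to depth and to weakly complementary targets. They came from a transcribed, DNA-blocked target RNA library […] mixed with 1 nM active affinity-purified piRISC carrying one synthetic guide, with or without 500 nM GTSF1 partner protein, in HEPES–potassium acetate buffer at 33 °C for 0–8 or 0–960 min. After three trials were pooled and k3 was capped at 0.0001 min^-1, the pre-steady-state cleavage rate was obtained from a burst-and-steady-state fit.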
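Further: 1 nM active piRISC with 0.1 nM target library at 33 °C single turnover.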

Sequence	pre-steady-state target cleavage rate
GGAGACCUUACUAUACUACCUACUACCACA	0.173 ± 0.014
GGAGACCUUACUAUACAACCUACAACGUCA	0.0109 ± 0.0043
GGAGACGAUACAAUACAACCUACUUCCUCA	0.126 ± 0.024
GGAGACCAUAGUAUACAACCUACUUCCUCA	0.073 ± 0.014
GGAGACCUAUGUAUACUACCUUCUACCUCA	0.00348 ± 0.0016
GGAGACCAUACAAUACAACCAACUACCUCA	0.00736 ± 0.0032
GGAGAGGAAACUAUAGAACCUACUACCUCA	0.178 ± 0.018
GGAGACCUAACUAUACAACCUACUUACCUCA	0.135 ± 0.021
GGAGUGGAGACUAUACAACCUACUACCUCA	0.212 ± 0.029
GGAGACCAUAGUAUACAACCUACAACCUCA	0.129 ± 0.017
GGAGACCUAUCUUAACAACCUACUACCUCA	0.0183 ± 0.0045
GGAGACCUAAGCUAUACAACCUACUACCUCA	0.141 ± 0.028
GGAGACCAUACUAUAAACCUACUACCUCA	0.0199 ± 0.0046
GGAGACCUAACUAAACAACCUACAACCUCA	0.131 ± 0.029
GGAGACCUAUCUAUACAACCAAGUACCUCA	0.00317 ± 0.0031
GGAGACCUAUGUAUACUACCUACAACCUCA	0.0574 ± 0.0091
